Compound activity (PubChem)
Hits are enriched below; roughly 3.5% of the tested compounds scored in any of these assays.
TEAD-YAP block – TEAD-YAP interaction inhibition. 1.4% of 640,000 active. HEK-TIYL cells, TEAD-Gal4/YAP UAS-luciferase luminescence. inhibition, % at 9.12 µM; in the data active = inhibition above about 32%;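 note: 0% = median of test compound wells and 100% = reference inhibitor wells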
GPR151 activ – human GPR151 activation; Q8TDV0; PathHunter beta-arrestin GPR151 cells, luminescence; activation, % at 11.2 µM; 1% of 650,000 active; in the data active = activation above about 4.9%;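 note: 0% = median of compound wells and 100% = cells with positive control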
MITF primary – human MITF inhibition, primary screen; AlphaScreen MITF homodimerization, bead proximity signal; inhibition, % at 2.6 µM; 0.91% of 650,000 active; AID 1259374; in the data active = inhibition above about 50%;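 note: 0% = vehicle wells with protein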
FBW7 activator – activators of human E3 ligase FBW7 | normalized activity (activation), % at 26.1 µM | Q969H0 | AlphaScreen FBW7–phospho-cyclin E peptide binding, activator screen | AID 1259310 | 0.13% of 650,000 active; in the data active = normalized activity above about 1.9%;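 note: purified mutant Fbw7 with reduced substrate affinity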
GPR151 conf act – confirmation of human GPR151 activators | activation, % at 11.2 µM | 6,700 tested, under 10 active | shares compounds with GPR151 activ | GPR151 PathHunter beta-arrestin cells, luminescence, 90 min; % of EA-reagent control over plate median;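 active = mean percent activation across replicates above the confirmation screen cutoff of 4.91%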
GPR119 ag – counter-screen for GPR151 activators: effect on human GPR119. shares compounds with GPR151 activ. activation, % at 11.2 µM. 0.3% of 6,700 active. GPR119 PathHunter beta-arrestin cells, luminescence, 90 min; 0 = compound-well median, 100 = enzyme-acceptor control;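 active = mean percent activation in the counterscreen above 29.09%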;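 note: counterscreen on off-target GPR119 to flag nonselective hits from the GPR151 activator screen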
Target sequence (Q8TDV5 whole entry, looked up): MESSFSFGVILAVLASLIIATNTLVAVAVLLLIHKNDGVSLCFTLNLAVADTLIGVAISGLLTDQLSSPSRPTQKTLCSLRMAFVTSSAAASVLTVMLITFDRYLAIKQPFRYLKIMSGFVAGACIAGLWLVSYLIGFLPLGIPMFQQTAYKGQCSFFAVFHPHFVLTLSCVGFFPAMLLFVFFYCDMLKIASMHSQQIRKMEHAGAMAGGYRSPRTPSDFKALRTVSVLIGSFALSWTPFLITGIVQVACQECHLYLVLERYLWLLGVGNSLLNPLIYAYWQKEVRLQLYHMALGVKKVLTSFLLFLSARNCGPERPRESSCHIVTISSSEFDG
An asterisk follows results filed as active; . = not tested or not shown; ! = a repeat was not active.

SMILES	TEAD-YAP block	GPR151 activ	MITF primary	FBW7 activator	GPR151 conf act	GPR119 ag
CCN(CC)Cc1cc(CN[C@H]2C[C@H]3C(=O)N[C@@H]([C@@H](C)O)C(=O)N3C2)ccc1OC	-1	2	19	0	.	.
Cc1cccc(C(=O)Oc2ccc(/C=N/N=C(N)N)cc2)c1	65*	8.5*	-14	0	-1	-14
Cc1ccc(/C=C(\C#N)c2nc(-c3ccc(Cl)cc3)cs2)cc1	-4	1	8	0	.	.
COc1ccc(CN[C@H]2C[C@H]3C(=O)N[C@@H](C)C(=O)N3C2)cc1	-6	0	1	0	.	.
CCOc1ccc(CN2CCNC(=O)C2CC(=O)NCC2(c3ccccc3)CCCC2)cc1 (centres undefined)	14	8.0*	-7	0	-1	-18
CCOc1ccc(C2=NC(c3ccc(OC)cc3)NC(c3ccccc3O)C2)cc1 (centres undefined)	-60	6.4*	4	0	0	-11
O=C1NC(=S)NC(=O)C1=Cc1ccc(-c2ccc(N3CCCCC3)c([N+](=O)[O-])c2)o1	-51	12*	34	0	0	0
Oc1ccc(CCNc2ccnc(N3CCN(c4ccccn4)CC3)n2)cc1	6	6.2*	-7	0	0	-2
Cc1noc(C)c1NC(=O)NCCN1CCOCC1	-4	-1	-4	0	.	.
COc1cccc2c1OCCCN(Cc1nc(Cc3ccccc3Cl)no1)C2	-2	5.7*	2	0	-1	-8
OCCN1CCN(CCCN2c3ccccc3Sc3ccc(Cl)cc32)CC1	3	4	18	0	.	.
Cc1nc(C(=O)N2CCc3nnc(CNC(=O)c4cccc(F)c4)n3CC2)cs1	5	-1	6	0	.	.
O=C(/C=C/c1ccc(Br)o1)Nc1ccccc1Cl	-45	2	-14	0	.	.
CC(=O)N1CCc2nc(-c3ccncc3)nc(N3CCOCC3)c2C1	-15	3	-7	0	.	.
CCOc1cccc2c1OC(c1ccc(OC)cc1)N1N=C(c3ccc(C)o3)CC21 (centres undefined)	-12	-2	-4	0	.	.
CCOC(=O)c1c(NC(=O)c2ccccc2F)sc(C(=O)Nc2ccccc2C)c1C	-5	7.9*	3	0	1	13
CCN1CCN(C2CCN(Cc3cc(OC)c(OC)c(OC)c3)CC2)CC1	-3	-1	49	0	.	.
COc1cccc(CSc2nncn3c2cc2occc23)c1	-2	-1	14	0	.	.
Cc1sc2ncn(CC(=O)NCC(=O)NCc3ccccn3)c(=O)c2c1C	-2	-1	14	0	.	.
CCC(C)NC(=O)CCNC(=O)c1cn(-c2cccc(OC)c2)c(=O)c2ccccc12 (centres undefined)	6	2	-2	0	.	.
CO[C@@H]1COC(=O)[C@H](COCc2ccccc2)NC(=O)C/C=C/[C@@H](C)[C@H](OC)COC(=O)[C@H](C)NC(=O)C/C=C/C1C (some centres undefined)	.	4.9*	23	0	0	13
CCOC(=O)C1=C(c2ccc(F)cc2)C(=O)c2ccccc2C1=O	26	0	14	-1	.	.
CCN(CC)S(=O)(=O)c1ccc(S(=O)(=O)c2ccc(S(=O)(=O)N(CC)CC)cc2)cc1	5	5.9*	-2	0	-1	-1
CSc1ccccc1N=CC1=C(O)CC(c2ccccc2)CC1=O (centres undefined)	5	0	13	0	.	.
Cc1cnc(NCCCN2CCCC2=O)nc1NCCCN1CCCC1=O	4	6.8*	10	0	0	-2
SMILES	TEAD-YAP block	GPR151 activ	MITF primary	FBW7 activator	GPR151 conf act	GPR119 ag
CCn1c2ccccc2n2c(=O)n(CC(=O)Nc3ccc4c(c3)OCO4)nc12	14	5.7*	9	1	1	2
Oc1ccc(-c2cn3ccccc3n2)cc1O	-31	-5	9	0	.	.
CCOC(=O)CN1C(=O)COc2ccc(Cl)cc21	0	5.6*	-4	0	0	-6
COc1cc(/C=N/n2c(-c3ccncc3)n[nH]c2=S)cc(Br)c1O	4	5.0*	-7	0	0	-7
N#C/C(=C\c1ccc(-c2ccccc2C(=O)O)o1)C(=O)Nc1ccccc1	-29	8.2*	-3	0	-1	0
CCOCCOC(=O)C1=C(C)NC2=C(C(=O)CC(c3ccc(Cl)cc3)C2)C1c1ccc(Cl)cc1 (centres undefined)	17	7.4*	-1	0	-1	-4
CCN(CC)C(=O)C1CCCN(c2nc(NCCc3ccc(OC)cc3)c3ncn(Cc4ccc(C(F)(F)F)cc4)c3n2)C1 (centres undefined)	-9	6.8*	-4	0	0	1
CCn1c(=O)c2c(nc3n(-c4cccc(C)c4)c(C)c(C)n23)n(C)c1=O	10	2	-5	0	.	.
CC(C)[C@@H](CO)Nc1ccc2ncc(-c3ccccc3)n2n1	28	1	4	1	.	.
O=C(Nc1ccc(C(F)(F)F)cc1)c1cc(S(=O)(=O)N2CCN(c3ccccc3F)CC2)ccc1F	-2	0	-3	0	.	.
CN1CCN(CCCNC(=O)CCCNC(=O)Cn2cnc3sc4c(c3c2=O)CCCC4)CC1	-4	6.0*	14	0	0	0
O=C(O)c1ccc(/C=C/c2nc3ccccc3s2)cc1	-40	-2	-3	0	.	.
O=C(CCc1nnc(COc2ccccc2)o1)NCc1nc2ccccc2s1	-1	5.1*	9	0	1	6
Cc1ccc(NS(=O)(=O)c2ccc(NC=O)cc2)cc1C	15	5.8*	5	0	0	-2
COC(=O)C1=CN(C)C=C(C(=O)OC)C1c1ccc(OCc2ccccc2)c(OC)c1	-18	2	-5	0	.	.
O=c1cc(-c2ccc(O)cc2)oc2c(C3O[C@H](CO)[C@@H](O)[C@H](O)[C@H]3O)c(O)cc(O)c12 (some centres undefined)	-8	-1	32	0	.	.
COc1cc(C2NC(=O)NC(C)=C2C(C)=O)cc([N+](=O)[O-])c1O (centres undefined)	9	7.8*	24	0	1	10
CCOc1ccc(C2NC(=S)NC3=C2C(=O)CCC3)cc1 (centres undefined)	2	5.8*	12	1	0	1
CC(=O)c1ccc(OCC(=O)Nc2ccccc2)cc1	-39	5.8*	10	0	-2	-16
CCCOc1ccc2c3c(c(=O)oc2c1)CCC3	-1	7.9*	2	0	0	-4
CC(C)N(CCNc1ccnc(Nc2ccccn2)n1)C(C)C	-6	2	17	0	.	.
CC1CCC(NC(=O)C(=O)Nc2c(F)cc(F)cc2Br)CC1 (centres undefined)	2	0	0	0	.	.
Cc1cnn(C)c1C(=O)Nc1c2c(nn1-c1nc3ccccc3s1)CCC2	1	20*	4	0	0	-2
COc1ccc(-c2nc(C(=O)N3CCN(C)CC3)sc2-c2ccc(OC)cc2)cc1	.	6.7*!	7	0	2	6
CCn1cc(/C=C/c2nc(O)c([N+](=O)[O-])c(=O)[nH]2)c2ccccc21	-5	1	6	0	.	.
CC(C)(C)Cc1nnc(NC(=O)c2ccccc2[N+](=O)[O-])s1	0	13*	-4	0	0	-5
CCN(CC)c1nc(NCCCN2CCCC2=O)nc(NC2CC2)n1	-7	5.1*	-1	0	0	-4
